Measurements from the supplement of paper PMC8975748.
Counter-ions that a name gives are not always drawn.

Test system: Saccharomyces cerevisiae BY4741 SeMeCo community
Experiment: z-score of subpopulation abundance vs DMSO median, subpopulation auxotrophic for HLU; higher = larger share of this subpopulation than in DMSO controls
Conditions: 10 µM; 24 h; SM minimal medium; subpopulation (auxotrophy): HLU
Description: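 Fluorescent four-plasmid SeMeCo (self-establishing metabolically cooperating S. cerevisiae BY4741 community; plasmids pH-mRuby2, pL-mWasabi, pU-eCFP, pM-TagRFP657) was grown 24 h in minimal SM medium with each Selleck FDA-approved drug at 10 µM in 384-well plates. Cells were fixed and imaged by high-content confocal microscopy. For each auxotrophic subpopulation (and the prototroph), a z-score gives the deviation from the DMSO vehicle-control population median.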

Row | SMILES | z-score of subpopulation abundance
1 | O=C([O-])CC(O)(CC(=O)[O-])C(=O)[O-].O=C([O-])CC(O)(CC(=O)[O-])C(=O)[O-].[Bi+3].[K+].[K+].[K+].[K+].[K+] [Bismuth Subcitrate Potassium] | 3
2 | CO[C@H]1C[C@@H]2CC[C@@H](C)[C@@](O)(O2)C(=O)C(=O)N2CCCC[C@H]2C(=O)O[C@H]([C@H](C)C[C@@H]2CC[C@@H](OCCO)[C@H](OC)C2)CC(=O)[C@H](C)/C=C(\C)[C@@H](O)[C@@H](OC)C(=O)[C@H](C)C[C@H](C)/C=C/C=C/C=C/1C [Everolimus (RAD001)] | 22.9
3 | Cc1cnc(NC(=O)C2=C(O)c3ccccc3S(=O)(=O)N2C)s1 [Meloxicam] | -1.26
4 | Cc1ccc(-c2ncc(Cl)cc2-c2ccc(S(C)(=O)=O)cc2)cn1 [Etoricoxib] | 0.34
5 | CN(Cc1cnc2nc(N)nc(N)c2n1)c1ccc(C(=O)N[C@@H](CCC(=O)O)C(=O)O)cc1 [Methotrexate] | 4.61
6 | CC(=O)OC(C)C[N+](C)(C)C (stereo not given) [Methacholine chloride] | 0.55
7 | CC(C)NC(=N)NC(=N)Nc1ccc(Cl)cc1 [Proguanil] | -0.46
8 | Nc1nc(O)c2ncn(CCC(CO)CO)c2n1 [Penciclovir] | -0.33
9 | O=C1c2cccc3c2[C@H](CCC3)CN1[C@@H]1CN2CCC1CC2 [Palonosetron] | -0.63
10 | COC(=O)Nc1nc2cc(C(=O)c3ccccc3)ccc2[nH]1 [Mebendazole] | -0.05
11 | NC(=O)c1cn(Cc2c(F)cccc2F)nn1 [Rufinamide] | 0.55
12 | COc1ccc2cc(CCC(C)=O)ccc2c1 [Nabumetone] | -0.94
13 | CC1=C[C@H]2C(=O)O[C@H]3C[C@@H](C/C=C(\C)C[C@@H](C)/C=C/C=C4\CO[C@H](/C1=N\O)[C@@]42O)O[C@@]1(CC[C@H](C)[C@@H](C)O1)C3.CC[C@H]1O[C@]2(CC[C@@H]1C)C[C@@H]1C[C@@H](C/C=C(\C)C[C@@H](C)/C=C/C=C3\CO[C@@H]4/C(=N\O)C(C)=C[C@@H](C(=O)O1)[C@]34O)O2 [Milbemycin Oxime] | -0.11
14 | CCN(CC)C(=O)[C@@]1(c2ccccc2)C[C@H]1CN [Levomilnacipran Hydrochloride] | -0.95
15 | C[C@H](NCc1ccc(OCc2cccc(F)c2)cc1)C(N)=O [Safinamide Mesylate] | 0.4
16 | Fc1ccc([C@@H]2CCNC[C@H]2COc2ccc3c(c2)OCO3)cc1 [Paroxetine HCl] | -0.09
17 | CC(C)(C)C(=O)C(Oc1ccc(Cl)cc1)n1ccnc1 (stereo not given) [Climbazole] | 1.28
18 | CC[C@@H]1C(=O)OC[C@@H]1Cc1cncn1C [Pilocarpine HCl] | -0.93
19 | COCC(=O)Nc1cc(Sc2ccccc2)ccc1N=C(NC(=O)OC)NC(=O)OC [Febantel] | -0.05
20 | C=C1CCC2C(C)(CO)C(O)CCC2(C)C1CC=C1C=COC1=O (stereo not given) [Dehydroandrographolide] | 0.64

Row | SMILES | z-score of subpopulation abundance
21 | CN(CCN1CCC(OC(=O)Nc2ccccc2-c2ccccc2)CC1)C(=O)c1ccc(CN2CCC(C(N)=O)CC2)cc1 [Revefenacin] | -0.13
22 | O=C(O)c1cc(O)c2c(c1)[C@H]([C@H]1c3cc(C(=O)O)cc(O)c3C(=O)c3c(O[C@@H]4O[C@H](CO)[C@@H](O)[C@H](O)[C@H]4O)cccc31)c1cccc(O[C@@H]3O[C@H](CO)[C@@H](O)[C@H](O)[C@H]3O)c1C2=O [Sennoside A] | -0.71
23 | C#CCN(C)Cc1ccccc1 [Pargyline hydrochloride] | 0.43
24 | CCN(CC)CCOC(=O)c1ccc(N)cc1 [Procaine HCl] | 0.02
25 | Cc1cc(CC(C)CC(C)(C)C)n(O)c(=O)c1 (stereo not given) [Piroctone Olamine] | 20.3
26 | COc1ccc(C(C)=O)c(O)c1 [Paeonol] | -0.12
27 | COC(=O)C1=C(C)NC(C)=C(C(=O)OCCN2CCN(C(c3ccccc3)c3ccccc3)CC2)C1c1cccc([N+](=O)[O-])c1 (stereo not given) [Manidipine] | 1.73
28 | COc1cccc2c1C(=O)c1c(O)c3c(c(O)c1C2=O)C[C@@](O)(C(C)=O)C[C@@H]3O[C@H]1C[C@H](N)[C@H](O)[C@H](C)O1 [Daunorubicin HCl] | 4.11
29 | CCOC(=O)C1=C[C@]2(CC)CCCN3CCc4c(n1c1ccccc41)[C@@H]32 [Vinpocetine] | -0.1
30 | CC[C@@]1(O)C(=O)OCc2c1cc1n(c2=O)Cc2cc3cc(O)ccc3nc2-1 [(S)-10-Hydroxycamptothecin] | 0.14
31 | COc1ccnc(C[S+]([O-])c2nc3cc(OC(F)F)ccc3[nH]2)c1OC (stereo not given) [Pantoprazole] | 1.13
32 | CN(C)CCN1C(=O)c2cccc3cc(N)cc(c23)C1=O [Amonafide] | 0.2
33 | O=C(CCCN1CC=C(n2c(=O)[nH]c3ccccc32)CC1)c1ccc(F)cc1 [Droperidol] | -0.09
34 | COc1cnc(NS(=O)(=O)c2ccc(N)cc2)nc1 [Sulfameter] | -0.26
35 | CCCCNC(=O)NS(=O)(=O)c1ccc(C)cc1 [Tolbutamide] | -0.37
36 | NCC[C@H](O)C(=O)N[C@@H]1C[C@H](N)[C@@H](O[C@H]2O[C@H](CN)[C@@H](O)[C@H](O)[C@H]2O)[C@H](O)[C@H]1O[C@H]1O[C@H](CO)[C@@H](O)[C@H](N)[C@H]1O [Amikacin disulfate] | 0.12
37 | CC[C@H]1OC(=O)[C@H](C)[C@@H](O[C@H]2C[C@@](C)(OC)[C@@H](O)[C@H](C)O2)[C@H](C)[C@@H](O[C@@H]2O[C@H](C)C[C@H](N(C)C)[C@H]2O)[C@](C)(O)C[C@@H](C)C(=O)[C@H](C)[C@@H](O)[C@]1(C)O [Erythromycin thiocyanate] | -0.56
38 | Clc1ccc(CCC(Cn2ccnc2)Sc2c(Cl)cccc2Cl)cc1 (stereo not given) [Butoconazole nitrate] | 12.5
39 | CN[C@@H]1[C@@H](O[C@H]2O[C@H](CO)[C@@H](N)[C@H](O)[C@H]2O)OC2C[C@@H](N)[C@@H](O[C@H]3[C@H](O)[C@@H](O)[C@H](N)C[C@@H]3N)OC2[C@@H]1O (stereo not given in full) [Apramycin Sulfate] | 0.36
40 | O=C(O)Cc1ccccc1Nc1c(Cl)cccc1Cl [Diclofenac Sodium] | -1.75
